# Screens as filed in PubChem BioAssay.
# Cruzain inh noDet = cruzain (T. cruzi) inhibition without detergent | P25779 | purified cruzain, Z-FR-AMC fluorescence, no detergent | Potency, µM, inactives show max response, negative = inhibition, most hits filed as inhibitors | actives 2.3% (n = 200,000) | AID 1476;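 further: plate controls were enzyme without inhibitor for no effect and buffer without enzyme for full effect; nearly all actives have a fitted effect of over 40% in size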
# Target sequence (P25779 123-467 limits assumed): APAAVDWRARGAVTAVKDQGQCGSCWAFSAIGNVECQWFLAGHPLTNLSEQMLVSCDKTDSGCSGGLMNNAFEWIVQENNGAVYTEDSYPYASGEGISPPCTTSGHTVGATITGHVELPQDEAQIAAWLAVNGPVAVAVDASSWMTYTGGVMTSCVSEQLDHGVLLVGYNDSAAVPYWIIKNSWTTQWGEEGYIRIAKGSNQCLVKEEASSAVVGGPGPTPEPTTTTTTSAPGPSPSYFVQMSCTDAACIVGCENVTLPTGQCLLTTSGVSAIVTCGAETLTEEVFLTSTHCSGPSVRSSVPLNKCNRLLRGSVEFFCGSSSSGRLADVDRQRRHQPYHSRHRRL
#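 Purified cruzain at 1.5 nM, pre-incubated 15 min with compound at room temperature in 100 mM sodium acetate pH 5.5, 5 mM DTT, 0.00005% Triton X-100. Reaction started with 2 uM Z-FR-AMC; AMC fluorescence increase over 60 s gives rate.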
# Cruzain Triton = inhibitors of Trypanosoma cruzi cruzain with detergent | P25779 | purified cruzain, Z-FR-AMC fluorescence, 0.01% Triton | Potency, µM, inactives show max response, negative = inhibition, usual class: inhibitors | actives 0.43% (n = 200,000) | AID 1478;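 further: plate controls were neutral wells for no effect and buffer without enzyme for full effect; nearly all actives have a fitted effect of over 40% in size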
#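 Compounds were screened in titration against cruzain (1.5 nM) with 0.01% Triton X-100 to counter colloidal aggregation. Activity was the AMC fluorescence increase over 60 s after adding 2 uM Z-FR-AMC at pH 5.5.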
# The depositor's hits bear a star; ? = inconclusive; ! = not active in a repeat. Only some compounds are listed: those with a hit (about 2.5% of all), similar ones and a draw of the others. The call rests on the fitted dose curve; in most records, active means well fitted curve in the direction sought with a large enough effect; inconclusive means small, poorly fitted or top-dose-only effect, or another doubt; inactive means no such curve, though single readings can be large; an effect the other way counts as inactive or inconclusive. Potency means the concentration at half of the fitted maximal effect.
SMILES,Cruzain inh noDet,Cruzain Triton
Cc1ccc2nc(/C(C#N)=C/c3cccc(Br)c3)[nH]c2c1,20µM*,-1.8%
Cc1ccc2c(c1)sc1nc(=O)n(-c3ccc(Cl)cc3)c(=O)n12,7.8%,-2.1%
CCOc1ccc(-n2c(SCC(=O)Nc3cc(C)ccc3C)nc3c([nH]c4ccccc43)c2=O)cc1,-2.3%,0.0%
CS(=O)(=O)N1CCN(c2nc(-c3ccc(F)cc3)cs2)CC1,-1.4%,-2.2%
O=C(CN1C(=O)S/C(=C\C=C\c2ccccc2)C1=O)Nc1ccc(O)cc1,-4.5%,-6.4%
Cc1ccc(CN2c3ccccc3-c3nc(SCC(=O)Nc4c(C)cc(C)cc4C)ncc3S2(=O)=O)cc1,27.8%,0.9%
COc1cc(NC(=O)COC(=O)c2ccccc2F)cc(OC)c1,4.3%,-2.4%
Cc1ccc(S(=O)(=O)N2CCN(C(=O)CSc3ncc(C(F)(F)F)cc3Cl)CC2)cc1,6.5%,-4.1%
C[C@@H](C(=O)Nc1ccc2ccccc2c1)[C@@H]1C[C@@]1(C)[C@@H](NS(=O)(=O)c1ccc(-c2ccccc2)cc1)c1ccccc1,3.16µM*,1.3%
O=c1cc(CSc2nnnn2-c2ccccc2)nc2scc(-c3ccccc3)n12,25.1µM*,-3.2%
COc1cc(/C=C/c2nc(C#N)c(NCCc3ccccc3)o2)cc(OC)c1OC,?,8.6%
COc1ccccc1Cn1c(CNS(=O)(=O)c2cccc([N+](=O)[O-])c2)nc2cccnc21,-7.9%,-1.1%
COc1cc(/C=N/Nc2cccc(C)c2)ccc1OC(=O)c1cccs1,15.8µM*,-2.8%
O=C(O)CNc1ccc(C(=O)O)cc1,7.7%,3.0%
N#C/C(=C\c1ccc(-c2ccc(F)cc2)o1)C(=O)Nc1nc(-c2cccs2)cs1,6.31µM*,4.8%
Cc1ccc(S(=O)(=O)Nc2cccc3cccnc23)cc1,12.8%,-0.1%
CCOC(=O)COc1ccccc1-c1ccno1,25.1µM*,?
CCC1CN(C(=O)N2CCC(C(=O)NCCN(CC)CC)CC2)c2ccccc2O1 (stereo not given),?,-2.7%
COc1ccc(N2CCC(CNC(=O)Nc3cccc(OC)c3)C2)cc1 (stereo not given),?,0.3%
COc1cccc(OCc2nc3ccccc3n2CCOc2ccccc2)c1,-5.9%,-6.0%
COc1cccc(NC(=O)c2ccc3[nH]c(C)cc(=O)c3c2)c1,?,-4.6%
CCOc1ccc(-c2nonc2NC(=O)c2oc3c(C)c(C)ccc3c2C)cc1OCC,?,-2.3%
O=[N+]([O-])c1cc([N+](=O)[O-])c2ccccc2c1,-4.5%,-5.4%
COC(=O)Cn1c(=NC(=O)c2ccc(Cl)s2)sc2cc(F)ccc21,25.1µM*,-9.3%
CN(C)c1ccc(NC(=O)c2cn(-c3ccccc3)nc2-c2cccs2)cc1,?,-0.7%
SMILES,Cruzain inh noDet,Cruzain Triton
COc1ncc2nc(-c3cc(F)cc(F)c3)c(=O)n(CCC#N)c2n1,-13.7%,-6.1%
CC(=O)c1cccc(NC(=O)c2cc(-c3ccc(C)cc3)on2)c1,25.1µM*,1.1%
N#CC(CC(=O)O)=C(c1ccccc1)c1ccccc1,4.3%,1.9%
O=C(Nc1nnc(COc2ccc(Cl)cc2)s1)c1cccs1,25.1µM*,2.6%
Cn1ccc2c(OCC(=O)NCc3ccc(F)cc3)cccc2c1=O,-1.9%,-0.5%
CN(C)c1ccc(C(=C2C=CC(=[N+](C)C)C=C2)c2ccccc2)cc1,25.1µM*!,0.0%
CCOC(=O)c1c(NC(=O)CC2SC(N)=NC2=O)sc2c1CCC(C)C2 (stereo not given),?,-11.7%
Cn1c(=O)c2c(nc(NCCCCO)n2Cc2ccccc2Cl)n(C)c1=O,8.2%,-3.5%
O=C(CN1C(=O)COc2ccc(S(=O)(=O)N3CCCCCC3)cc21)N1CCN(c2cccc(Cl)c2)CC1,-3.2%,-4.7%
COc1ccc(S(=O)(=O)N2CCN(c3ccc(Cl)c(Cl)c3)CC2)c2ccccc12,7.94µM*,-0.8%
CCCn1c(CCC(=O)Nc2cc(Cl)c(OC)cc2OC)nc2cccnc21,6.8%,-3.0%
N#Cc1ccc(C(=O)Nc2ccc(Cl)c(-c3nc4cc(Cl)ccc4o3)c2)c(F)c1,8.0%,-2.6%
N=P(N1CCOCC1)(N1CCOCC1)C12CC3CC(CC(C3)C1)C2,25.1µM*,28.2µM*
CCCCCCCCOC(=O)C(NC(=O)CCC(=O)Nc1ccc(S(N)(=O)=O)cc1)C(O)c1ccccc1 (stereo not given),7.94µM*,2.9%
Cc1nn(C(C)(C)C)c(OC(=O)c2ccc3c(c2)OCO3)c1S(=O)(=O)c1ccccc1,6.7%,-5.8%
O=C(COc1ccc(Br)cc1)Nc1ccc(-c2nnc(-c3ccco3)o2)cc1,10µM*,4.9%
NC(=S)N/N=C/c1cc([N+](=O)[O-])ccc1OCCOc1ccccc1,0.159µM*,0.251µM*
O=S1(=O)CCN(Cc2cccc(Cl)c2)CC1,-5.7%,0.4%
CCC(=O)C1=C(c2cccc([N+](=O)[O-])c2)N(C(=O)CC)n2c(nnc2-c2ccccc2)S1,5.6%,5.2%
Cc1ccc(-n2ncc(C(=O)NCc3ccco3)c2C2CCN(C(=O)OC(C)(C)C)CC2)c(C)c1,?,-8.4%
CCNC(=O)CN1C(=O)NC2(CCCCCC2)C1=O,5.0%,5.1%
O=C(Nc1ccc(NC(=O)c2cc3ccccc3o2)cc1)c1ccccc1,3.16µM*,-0.8%
CCOC(=O)N1CCC(NC(=O)c2c(C)nn(-c3ccc(C)cc3)c2-n2cccc2)CC1,1.3%,-19.8%
Cc1cccc(OCCn2cc(/C=N/NC(=O)c3ccncc3)c3ccccc32)c1,?,-7.5%
Cc1ccc(CN2CCC(CNC(=O)Nc3cccc(Cl)c3C)C2)cc1 (stereo not given),3.1%,1.8%
SMILES,Cruzain inh noDet,Cruzain Triton
COc1ccccc1Nc1nc(-c2ccccc2Cl)c2cc(Br)ccc2n1,18.3%,3.9%
COc1ccc(CNC(=S)N/N=C/c2ccc(OC)c(OC)c2)cc1,10.3%,-5.9%
O=C(COC(=O)c1cc(-c2ccc(Cl)s2)nc2ccccc12)NCc1ccco1,13.0%,20µM*
IC(I)I,-2.5%,0.1%
Oc1c(C=Nc2cccc3cccnc23)sc2ccccc12,-3.4%,-4.8%
O=C(NCc1ccc(Cl)cc1)C1CCN(S(=O)(=O)c2cc([N+](=O)[O-])ccc2Cl)CC1,1.0%,-2.5%
O=C(NCc1ccccc1Cl)c1cc2c(s1)-c1ccc(Cl)cc1SC2,10µM*,-6.5%
N#Cc1c(Sc2ncc(C(F)(F)F)cc2Cl)nsc1C/C=N\OCc1ccccc1Br,7.94µM*,-15.3%
COc1cccc(C2CC(c3cccs3)=NN2C(=O)CSc2nc3c(cnn3-c3ccc(F)cc3)c(=O)[nH]2)c1OC (stereo not given),?,3.55µM*
CCc1ccc(NC(=O)N2CCN(c3nnc(C)c4c(C)n(-c5ccc(Cl)cc5)nc34)CC2)cc1,4.5%,9.6%
Cc1ccc(NS(=O)(=O)c2cccc(C(=O)O)c2)c(C)c1,1.1%,1.7%
O=S(=O)(c1cccc2ccccc12)N1CCN(c2ccc(Cl)c(Cl)c2)CC1,20µM*,-1.4%
COc1ccc(OC)c(NC(=O)Cn2cc(S(=O)(=O)c3ccccc3)c(=O)c3cc(C)ccc32)c1,9.7%,-6.6%
COc1ccc(-n2nnnc2SCC(=O)c2ccc3c(c2)OCCO3)c(OC)c1,?,0.3%
O=C(C1COc2ccccc2O1)N(Cc1cccnc1)c1nc2ccc(Cl)cc2s1 (stereo not given),-18.5%,-2.2%
COc1ccc(-c2nc(Cn3c(=O)cc(-c4ccccc4)c4c(C)nn(C)c43)c(C)o2)cc1OC,6.7%,-1.8%
